Test results: PubChem BioAssay (Tox21)
Values joined by “and” are separate entries in the source; they are usually repeats but may differ in a detail not shown here. Equal values may be shown once. Results filed as inconclusive are left out. A call without a number means that no potency is given here. Some compounds were tested as several samples or in several runs, with calls that do not always agree. Active and inactive are the calls of the source. Unless noted, the call rests on the fitted dose curve; in most records, active means well fitted curve in the direction sought with a large enough effect in the repeat runs; inconclusive means weak or mixed curves; inactive means no such curve, though single readings can be large; an effect the other way counts as inactive or inconclusive.

Columns and labels:
[1] = qHTS assay to identify small molecule agonists of the estrogen related receptor (ERR) signaling pathway from Tox21 library (AID 1224849; calls by dose curve; further: nearly all actives have a fitted effect of over 15% in size); details: ERR reporter cell line, ONE-Glo luciferase, 18 h; at 42.5 µM (top of the series)
Method in brief: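 ERR reporter cell line (NTP) seeded, rested 6 h at 37 C/5% CO2, then pinned with Tox21 compounds in DMSO. After 18 h at 37 C, ONE-Glo luciferase luminescence was read following 30 min at room temperature.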

[2] = qHTS RealTime-Glo MT Cell Viability Assay in HepG2 cells - 24 hour (AID 1224867); details: RealTime-Glo luminescence; series mostly up to 76.8 µM; further: nearly all actives have a fitted effect of over 50% in size
Method in brief: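 HepG2 suspension premixed with RealTime-Glo reagents is plated at 600 cells per well and left 5 h at 37 C/5% CO2. Compounds in DMSO then go in, and bioluminescence reflecting viable cell number is recorded over 40 h.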

[3] = qHTS RealTime-Glo MT Cell Viability Assay in HEK293 cells - 32 hour (AID 1224868); details: RealTime-Glo luminescence; series mostly up to 76.8 µM; further: nearly all actives have a fitted effect of over 50% in size; further: potency means the concentration at half of the fitted maximal effect
Method in brief: (§1)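 Reads taken at 0, 8, 16, 24, 32 and 40 h from the same wells. HEK293 cells (600/well) carried RealTime-Glo reagents from seeding, with compound added after a 5 h settle at 37 C.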

[4] = A CellTox Green Cytotoxicity Assay to monitor cytotoxicity in HEK293 cells - 0 hour (AID 1224869); details: CellTox Green fluorescence; series mostly up to 76.8 µM; further: nearly all actives have a fitted effect of over 50% in size; further: potency means the concentration at half of the fitted maximal effect
Method in brief: (§2)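 HEK293 cells premixed with CellTox Green dye were seeded at 600 cells/well and left 5 h at 37 C/5% CO2 before pin transfer of 23 nL compound in DMSO. Fluorescence from dye bound to dead-cell DNA was read during 40 h treatment.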

[5] = qHTS RealTime-Glo MT Cell Viability Assay in HepG2 cells - 40 hour (AID 1224870); details: RealTime-Glo luminescence; series mostly up to 76.8 µM; further: nearly all actives have a fitted effect of over 50% in size
Method in brief: (§3)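 HepG2 cells (600/well) mixed with RealTime-Glo MT reagent, settled 5 h at 37 C/5% CO2 before compound addition. Nonlytic NanoLuc luminescence from viable-cell prosubstrate reduction read repeatedly during 40 h treatment at 37 C.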

[6] = A CellTox Green Cytotoxicity Assay to monitor cytotoxicity in HEK293 cells - 40 hour (AID 1224871); details: CellTox Green fluorescence; series mostly up to 76.8 µM; further: nearly all actives have a fitted effect of over 45% in size; further: potency means the concentration at half of the fitted maximal effect
Method in brief: as §2

[7] = qHTS RealTime-Glo MT Cell Viability Assay in HepG2 cells - 8 hour (AID 1224873); details: RealTime-Glo luminescence; series mostly up to 76.8 µM; further: nearly all actives have a fitted effect of over 55% in size
Method in brief: as §3

[8] = qHTS RealTime-Glo MT Cell Viability Assay in HEK293 cells - 40 hour (AID 1224874); details: RealTime-Glo luminescence; max response: stronger effect = lower value; further: nearly all actives have a fitted effect of over 50% in size; further: potency means the concentration at half of the fitted maximal effect
Method in brief: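 HEK293 cells mixed with RealTime-Glo reagents (NanoLuc plus cell-permeant prosubstrate) at 600 cells/well, preincubated 5 h at 37 C/5% CO2, then given 23 nL compound in DMSO. Nonlytic luminescence from viable cells was read at 0, 8, 16, 24, 32 and 40 h.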

[9] = A CellTox Green Cytotoxicity Assay to monitor cytotoxicity in HEK293 cells - 24 hour (AID 1224875); details: CellTox Green fluorescence; series mostly up to 76.8 µM; further: nearly all actives have a fitted effect of over 45% in size
Method in brief: as §2

[10] = qHTS RealTime-Glo MT Cell Viability Assay in HEK293 cells - 16 hour (AID 1224872); details: RealTime-Glo luminescence; series mostly up to 76.8 µM
Method in brief: as §1

SMILES | activity change, positive = activation [1] | outcome [2] | Potency [3] | Potency [4] | outcome [5] | Potency [6] | outcome [7] | max response [8] | Potency [9] | outcome [10] | Potency [8]
CN1C(=O)CN=C(c2ccccc2)c2cc(Cl)ccc21 | 8.92% (inactive) | – | – | – | – | – | – | – | – | – | –
CCCCCCCCCl | – | inactive | inactive | inactive | inactive | inactive | inactive | 2.47% (inactive) and 5.32% (inactive) | inactive | – | –
CC1C=[C-]C=C1.[C-]#[O+].[C-]#[O+].[C-]#[O+].[Mn] | – | inactive | inactive | inactive | inactive | inactive | inactive | 5.97% (inactive) and 3.98% (inactive) | inactive | inactive | –
CC(C)(C)C(O)(CCc1ccc(Cl)cc1)Cn1cncn1 (centres undefined) | – | inactive | 49.6 µM (active) and 49 µM (active) | inactive | inactive | inactive | inactive | – | inactive | – | 44.2 µM (active) and 54.9 µM (active)
CC1OC(C)OC(C)O1 (centres undefined) | – | inactive | inactive | inactive | inactive | inactive | inactive | 8.31% (inactive) and 5.6% (inactive) | inactive | – | –
CCNc1nc(NC(C)(C)C)nc(SC)n1 | – | inactive | 43.1 µM (active) | inactive | inactive | inactive | inactive | – | inactive | – | 27.2 µM (active)
CN=C=S | – | inactive | inactive | inactive | inactive | inactive | inactive | 6.14% (inactive) and -4.64% (inactive) | inactive | – | –
C=CCO | – | inactive | – | inactive and 43.6 µM (active) | inactive | inactive and 34.7 µM (active) | inactive | 4.57% (inactive) and 0.311% (inactive) | – | inactive | –
CCC(C)(CC)c1cc(NC(=O)c2c(OC)cccc2OC)on1 | – | inactive | inactive | inactive | inactive | inactive | inactive | – | inactive | inactive | –
c1ccc(OP(Oc2ccccc2)Oc2ccccc2)cc1 | – | inactive | inactive | inactive | inactive | inactive | inactive | 4.65% (inactive) and 9.76% (inactive) | inactive | inactive | –
c1ccc2c(c1)oc1ccccc12 | – | inactive | inactive | inactive | inactive | – | inactive | -5.88% (inactive) and -12.6% (inactive) | inactive | inactive | –
CC(Oc1ccc(Cl)cc1Cl)C(=O)O (centres undefined) | – | inactive | inactive | inactive | inactive | inactive | inactive | -2.47% (inactive) | inactive | – | –
CCCCOC(=O)c1ccccc1C(=O)OCCCC | – | inactive | inactive | inactive | inactive | inactive | inactive | -5.69% (inactive) and -1.79% (inactive) | inactive | – | –
O=S(=O)(c1ccc(Cl)cc1)c1cc(Cl)c(Cl)cc1Cl | – | inactive | inactive | inactive | inactive | inactive | inactive | – | inactive | – | –
COC(=O)c1ccccc1C(=O)OC | – | inactive | inactive | inactive | inactive | inactive | inactive | -6.01% (inactive) and 4.81% (inactive) | inactive | – | –
O=C(O)c1ccccn1 | – | inactive | inactive | inactive | inactive | inactive | inactive | -2.82% (inactive) and 14.7% (inactive) | inactive | – | –
Cc1ccccc1O | – | inactive | inactive | inactive | inactive | inactive | inactive | 2.91% (inactive) and -0.867% (inactive) | inactive | – | –
CCCN(CCC)N=O | – | inactive | inactive | inactive | inactive | inactive | inactive | -0.648% (inactive) and 5.21% (inactive) | inactive | – | –
C=CC(N)=O | – | inactive | inactive | inactive | inactive | inactive | inactive | 0.5% (inactive) and -10.4% (inactive) | inactive | – | –

SMILES | activity change, positive = activation [1] | outcome [2] | Potency [3] | Potency [4] | outcome [5] | Potency [6] | outcome [7] | max response [8] | Potency [9] | outcome [10] | Potency [8]
CN(C)N=O | – | inactive | inactive | inactive | inactive | inactive | inactive | 7.51% (inactive) and -1.45% (inactive) | inactive | – | –
CC(C)OC(=O)Nc1cccc(Cl)c1 | – | inactive | inactive | inactive | inactive | inactive | inactive | -5.94% (inactive) and -18% (inactive) | inactive | – | –
CCOP(=S)(OCC)SCCSCC | – | inactive | inactive | inactive | inactive | inactive | inactive | 5.05% (inactive) and 1.7% (inactive) | inactive | – | –
C1CN2CCN1CC2 | – | inactive | inactive | inactive and 21.9 µM (active) | inactive | inactive and 17.4 µM (active) | inactive | 1.08% (inactive) and 21.8% (inactive) | – | – | –
CC(C)C#N | – | inactive | inactive | inactive | inactive | inactive | inactive | 8.8% (inactive) and 1.31% (inactive) | inactive | – | –
Oc1ccccc1Cl | – | inactive | inactive | inactive | inactive | inactive | inactive | 9.22% (inactive) and 18.7% (inactive) | inactive | – | –
CCCCCOC(=O)c1ccccc1C(=O)OCCCCC | – | inactive | inactive | inactive | inactive | inactive | inactive | -11.1% (inactive) and -2.4% (inactive) | inactive | – | –
Nc1ccc(Cc2ccc(N)cc2)cc1 | – | inactive | inactive | inactive | inactive | inactive | inactive | -10.2% (inactive) | inactive | inactive | –
Cc1cccc([N+](=O)[O-])c1 | – | inactive | inactive | inactive | inactive | inactive | inactive | 1.89% (inactive) and 2.13% (inactive) | inactive | – | –
CC(NC(C)(C)C)C(=O)c1cccc(Cl)c1 (centres undefined) | – | inactive | inactive | inactive | inactive | inactive | inactive | 6.38% (inactive) and -11.6% (inactive) | inactive | inactive | –
COC(=O)NC(=S)Nc1ccccc1NC(=S)NC(=O)OC | – | inactive | inactive | inactive | inactive | inactive | inactive | – | inactive | – | –
CCN(CC)c1ccccc1 | – | inactive | inactive | inactive | inactive | inactive | inactive | 8.36% (inactive) and 18.4% (inactive) | inactive | – | –
O=NN1CCCCCCC1 | – | inactive | inactive | inactive | inactive | inactive | inactive | 6.51% (inactive) and -7.12% (inactive) | inactive | – | –
C[C@]12CC[C@H]3[C@@H](CC[C@@]45O[C@@H]4C(O)=C(C#N)C[C@]35C)[C@@H]1CC[C@@H]2O | – | inactive | inactive | inactive | inactive | inactive | inactive | 27.1% (inactive) and 19.8% (inactive) | inactive | – | –
CNC(=O)Oc1ccccc1OC(C)C | – | inactive | inactive | inactive | inactive | inactive | inactive | 0.581% (inactive) and -1.94% (inactive) | inactive | inactive | –
c1cc2c3c(cccc3c1)CC2 | – | inactive | – | inactive | inactive | inactive and 43.6 µM (active) | inactive | 0.321% (inactive) and -19.1% (inactive) | – | inactive | –
O=[N+]([O-])c1ccc([As](=O)(O)O)cc1 | – | inactive | inactive | inactive | inactive | inactive | inactive | 0.69% (inactive) and 11.7% (inactive) | inactive | – | –
CCOP(OCC)OCC | – | inactive | inactive | inactive | inactive | inactive | inactive | 7.3% (inactive) and 7.34% (inactive) | inactive | – | –
